RXFP1 antagonist – qHTS Assay for Antagonists of the Relaxin Receptor RXFP1; Relaxin receptor 1 (Homo sapiens), Q9HBX9; HEK293-RXFP1, relaxin-stimulated cAMP HTRF, 30 min; active compounds read low; activity change, negative = inhibition, % at 57.5 µM; 350,000 compounds, 0.59% hits; AID 1259400, 2018;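 active means activity change of -60% or lower, but not beyond a set lower limit; inconclusive means change between -60% and -40%, or beyond the set limit; inactive means change above -40%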; further: on the % scale 0 is the no-effect control and ±100 the full control effect
RXFP1 agonist – qHTS Assay for Agonists of the Relaxin Receptor RXFP1. Relaxin receptor 1 (Homo sapiens), Q9HBX9. HEK293T-RXFP1 cAMP TR-FRET, 30 min; response scale: percent of porcine relaxin response, buffer zero. Potency, µM (doses to about 57.5 µM), for the others: top-dose activation, actives largely listed as activators. 370,000 compounds, 0.3% hits. AID 2676, 2010; active means well fitted activation curve with a large enough effect; inconclusive means small, poorly fitted or top-dose-only effect; further: potency means the concentration at half of the fitted maximal effect; on the % scale 0 is the no-effect control and ±100 the full control effect; nearly all actives have a fitted effect of over 60% in size
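cAMP rise read by TR-FRET after 30 min, 37C compound exposure (up to 58 uM) in RXFP1-transfected HEK293 cells with Ro 20174 present. EC50 from Hill-equation fits, with 29 nM porcine relaxin as 100% and buffer as basal.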
TSHR antagonist – Antagonists of the Thyroid Stimulating Hormone Receptor: HTS campaign; Thyrotropin receptor (Homo sapiens), P16473; TSHR-expressing cells, TSH-stimulated cAMP HTRF, 2 h; active compounds read low; activity change, negative = inhibition, % at 11.5 µM; 330,000 compounds, 0.2% hits;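 active means activity change below a set negative limit, meaning inhibition stronger than a set level, cut at about -70% in these data; inconclusive means activity change between two set negative limits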; further: on the % scale 0 is the no-effect control and ±100 the full control effect
Target sequence (P16473 whole entry, looked up): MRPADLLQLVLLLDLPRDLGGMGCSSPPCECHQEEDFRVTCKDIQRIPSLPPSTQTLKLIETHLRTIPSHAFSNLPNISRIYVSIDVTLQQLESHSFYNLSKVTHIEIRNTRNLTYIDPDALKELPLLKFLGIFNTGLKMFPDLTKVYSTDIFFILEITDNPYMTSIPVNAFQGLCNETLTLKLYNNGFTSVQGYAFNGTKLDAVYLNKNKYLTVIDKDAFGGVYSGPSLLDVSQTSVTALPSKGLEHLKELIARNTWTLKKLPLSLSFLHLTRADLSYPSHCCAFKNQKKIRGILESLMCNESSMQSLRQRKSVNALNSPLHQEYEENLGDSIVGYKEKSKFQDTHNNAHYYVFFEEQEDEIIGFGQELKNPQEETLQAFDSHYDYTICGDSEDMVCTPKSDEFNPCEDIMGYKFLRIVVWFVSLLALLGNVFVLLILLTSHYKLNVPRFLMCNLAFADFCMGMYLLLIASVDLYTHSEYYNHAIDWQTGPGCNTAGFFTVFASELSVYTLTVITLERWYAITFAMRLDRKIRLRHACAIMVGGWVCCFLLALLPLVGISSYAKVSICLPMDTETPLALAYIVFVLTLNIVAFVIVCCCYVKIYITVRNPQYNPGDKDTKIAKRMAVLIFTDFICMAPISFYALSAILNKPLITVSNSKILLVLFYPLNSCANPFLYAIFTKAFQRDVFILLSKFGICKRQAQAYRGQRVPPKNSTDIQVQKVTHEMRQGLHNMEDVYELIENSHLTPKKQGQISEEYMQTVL
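Antagonism was scored as loss of TSH-driven cAMP in TSHR cells, stimulated with 4nM TSH (EC80) for 2 hours at 37 deg C and detected by homogeneous HTRF competition immunoassay.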
gsp ag – qHTS for Agonist of gsp, the Etiologic Mutation Responsible for Fibrous Dysplasia/McCune-Albright Syndrome: qHTS; Potency, µM (series often up to 76.9 µM), without a hit: top-dose activation (cAMP increase), most hits filed as activators; gsp mutant cells, cAMP HTRF, 30 min; 340,000 compounds, 0.13% hits; AID 624287, 2012; active means well fitted activation curve with a large enough effect; inconclusive means small, poorly fitted or top-dose-only effect, or another doubt; inactive means no such curve, though single readings can be large or run the other way; cell line not stated here;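 further: phosphodiesterase inhibitor Ro 20-1724 added with compounds to block cAMP breakdown; potency means the concentration at half of the fitted maximal effect; nearly all actives have a fitted effect of over 60% in size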
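Cells stably selected in G418 were plated at 2000/well, grown 16-24 hr, then given compounds in DMSO with the PDE inhibitor […] (300 uM solution added) for 30 min at 37C; cAMP was read by HTRF.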
gsp antagonist – qHTS for Antagonists of gsp, the Etiologic Mutation Responsible for Fibrous Dysplasia/McCune-Albright Syndrome: qHTS | gsp-mutant cells, cAMP HTRF, 30 min | Potency, µM (titrated, usually from 76.9 µM), for the others: at the top dose activity change, negative = inhibition, most hits filed as inhibitors | 340,000 compounds, 0.4% hits; calls by dose curve; cell line not stated here;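 further: intracellular cAMP measured with PDE inhibitor Ro 20-1724 present during compound exposure; potency means the concentration at half of the fitted maximal effect; on the % scale 0 is the no-effect control and ±100 the full control effect; nearly all actives have a fitted effect of over 65% in size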
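Cells, 2000/well, grown 16–24 h in DMEM 10% FBS with 0.5 mg/ml G418, then compounds plus […] (300 uM addition stock), 30 min at 37C. cAMP read by HTRF (cAMP-d2 and anti-cAMP antibody-K in lysis buffer) after 30 min RT.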
An asterisk follows results filed as active; u = inconclusive; x = not tested or not shown; [ ] = dose if it differs, or a comment. This is a sample that favours compounds with a hit; in the whole collection about 1% have one here.

SMILES	RXFP1 antagonist	RXFP1 agonist	TSHR antagonist	gsp ag	gsp antagonist
O=C(Nc1ccc2nc(SCC(=O)N3CCOCC3)sc2c1)c1cccc(Cl)c1	-82*	3%	x	x	x
COc1ccc2c(c1)c1c(c(=O)n(-c3ccc(F)c(Cl)c3)c(=O)n1Cc1cccc(C)c1)n2C	x	13%	x	x	x
Cc1ccc(-c2nc3cc(N)ccc3o2)c(C)c1	2	17%	-10	32µM*	16%
CCOC(=O)c1ccc(NC(=O)Nc2cc3c(cc2N2CCCC2)n(C)c(=O)n3C)cc1	x	0%	x	x	x
COc1cc(OC)c(NC(=O)NCc2cccn2Cc2ccccc2)cc1Cl	-24	4%	x	x	x
CCCC(c1nnnn1Cc1ccc(OC)cc1)N1CCN(c2ccccc2)CC1 (stereo not drawn)	-4	2%	-48	14%	-4%
COc1ccc(-c2nc3c(c(SCC(=O)N4CCOCC4)n2)Cc2c(CO)cnc(C)c2O3)cc1	2	-2%	-135*	13%	-26%
COCCNC(=O)c1cnn2c(C(F)(F)F)cc(-c3ccc(C)cc3)nc12	-12	-1%	4	-78%	35µM*
O=C1Cc2cc(CCN3CCN(c4nsc5ccccc45)CC3)c(Cl)cc2N1	-107*	4%	-21	x	x
O=C(Nc1ccc([N+](=O)[O-])cc1)Nc1ccc(OC(F)F)c(Cl)c1	u	1%	-45	-26%	40µM*
O=C(CSc1ccc2nnc(-c3cccnc3)n2n1)Nc1cccc(F)c1	2	u	14	u	23%
O=C(c1ccc(N2CCCCC2)c([N+](=O)[O-])c1)N1CCN(c2ccccn2)CC1	0	0%	-2	9%	-10%
CCc1cccc(C)c1NC(=O)CSc1nnc(CCCOc2ccc(Cl)cc2Cl)n1C	-12	0%	13	-8%	10µM*
COc1cccc(NC(=O)CSCn2nnc3c(=O)[nH]c(Cc4ccc(F)cc4)nc32)c1	6	-1%	x	x	x
CC(C)COc1cccc(-c2cc(C(=O)Nc3ccon3)c3ccccc3n2)c1	-20	1%	-119*	-3%[15.4 µM]	-1%
CC(C)(C)C(=O)N1N=C(c2ccc(NS(C)(=O)=O)cc2)CC1c1cccs1 (stereo not drawn)	u	0%	13	0%[15.4 µM]	11µM*
O=C(Nc1cccc(-c2nc3ccccc3s2)c1)c1cccs1	-2	0%	-13	1%[15.4 µM]	22µM*
C=CCn1c(SCC(=O)NC2CCCC2)nc2scc(-c3ccco3)c2c1=O	-62*	1%	0	-23%	-14%
COc1ccc(NC(=O)CN(C)C(=O)c2cc(-c3ccccc3)nc3ccccc23)cc1	u	1%	12	14%[15.4 µM]	-26%
COc1ccc(OC)c(NC(=O)c2cccc(N3C(=O)C4C5C=CC(C6CC56)C4C3=O)c2)c1 (stereo not drawn)	-10	2%	-5	-48%	28µM*
N#Cc1c(-c2ccc(Cl)cc2)cc(-c2cccs2)nc1SCC(=O)O	-23	4%	-19	u	10µM*
COc1cc(/C=N/N2CCN(c3ccccc3)CC2)cc(OC)c1OC(C)=O	-1	0%	0	-10%	32µM*
COc1ccc(C2c3ccc4ccccc4c3Oc3ncn(CCO)c(=N)c32)cc1 (stereo not drawn)	-12	-1%	3	u	2%
CCOc1ccc(Nc2oc(-c3ccc(COc4ccccc4C)o3)nc2C#N)cc1	0	0%	x	x	x
CCCCOc1ccc(C(=O)Nc2ccc3c(c2)N(C(C)=O)CCC3)cc1	7	0%	x	x	x
O=C(Nc1nc2cc3c(cc2s1)OCO3)C1CCCCC1	-4	-1%	-15	-26%	-3%
CNC(=O)CN(CCN(CCN(CC(=O)[O-])CC(=O)NC)CC(=O)[O-])CC(=O)[O-].O.[Gd+3]	-11	x	x	x	x
COc1ccc(C)cc1NC(=O)c1ccc2c(SCC(=O)O)c3c(nc2c1)CCCC3	2	0%	-31	-26%	-10%
Cc1ccc(N=Cc2cc(Cc3ccccc3Cl)cc([N+](=O)[O-])c2O)c(O)c1	-96*	-5%	-40	-102%	-29%
O=C(Nc1ccc(OC(F)F)cc1)c1ncc(Cl)c(Cl)c1Cl	-8	1%	-5	-9%[15.4 µM]	11µM*
